In PubChem BioAssay (EPA / NIEHS):
Active and inactive are the calls of the source. Rule for the calls: active = hit-call score of the fitted dose curve at least 0.9, where 1 is the maximum; inactive = score below 0.9.

Test system: not listed separately
Assay: ATG_CRE_CIS: Attagene CIS-FACTORIAL HepG2 Assay for human cAMP Responsive Element (CRE) binding protein 3 (AID 2282926)
Settings: HepG2 CRE cis-reporter, Attagene multiplexed mRNA; actives raise or lower the signal
Outline: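 Endogenous CRE-binding activity in HepG2 is reported through a cis-regulated transfected reporter. Following a day of exposure, mRNA levels are determined by reverse transcription PCR and fluorescent fragment analysis; fits run in both directions versus DMSO.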

| SMILES | outcome | AC50 |
| --- | --- | --- |
| CN(CCCC(O)c1cccnc1)N=O (configuration not stated) | inactive | – |
| O=C(O)CC(O)(CC(=O)O)C(=O)O | inactive | – |
| BrCc1ccc(Br)cc1 | inactive | – |
| O=C(NC(=O)c1c(F)cccc1F)Nc1ccc(Cl)cc1 | inactive | – |
| C[As+](C)(C)CC(=O)[O-] | inactive | – |
| O=S(=O)(F)C(F)(F)C(F)(F)C(F)(F)C(F)(F)F | inactive | – |
| Cl[C@H]1OCCO[C@@H]1Cl | inactive | – |
| CC(C)(C)c1ccccc1O | – | 174 µM (active) |
| O=C1C=CC(=O)c2ccccc21 | inactive | – |
| COc1ccccc1N | inactive | – |
| O=C(CCl)NCO | inactive | – |
| O=C(Nc1ccc(Br)cc1)c1cc(Br)cc(Br)c1O | inactive | – |
| Clc1cccc(Cl)c1Cl | inactive | – |

Target: CCAAT/enhancer-binding protein beta (Homo sapiens) (UniProt P17676)
Assay: ATG_C_EBP_CIS: Attagene CIS-FACTORIAL HepG2 Assay for human CCAAT/Enhancer Binding Protein (C/EBP) beta (AID 2282927)
Settings: HepG2 Attagene cis-factorial transcription factor reporter; actives raise or lower the signal
Outline: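 Endogenous C/EBPb-driven reporter transcripts measured in transfected human HepG2 cells at 24 h via RT-PCR and capillary electrophoresis of labelled fragments. Activity fitted in both directions relative to DMSO baseline.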

Sequence of CCAAT/enhancer-binding protein beta (Homo sapiens) (P17676 whole entry, looked up): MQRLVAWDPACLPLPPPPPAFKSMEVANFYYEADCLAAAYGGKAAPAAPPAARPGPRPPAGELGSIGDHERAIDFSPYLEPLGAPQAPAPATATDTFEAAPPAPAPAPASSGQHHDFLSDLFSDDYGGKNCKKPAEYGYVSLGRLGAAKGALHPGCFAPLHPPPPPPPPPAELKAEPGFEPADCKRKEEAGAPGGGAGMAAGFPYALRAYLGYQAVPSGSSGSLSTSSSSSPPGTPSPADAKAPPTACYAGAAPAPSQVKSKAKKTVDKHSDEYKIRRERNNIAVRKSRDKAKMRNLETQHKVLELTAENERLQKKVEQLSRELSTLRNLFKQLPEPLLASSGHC

| SMILES | AC50 | outcome |
| --- | --- | --- |
| Oc1cc(Cl)c(Cl)cc1Cl | 46.5 µM (active) | – |
| CC(C)O.CC(C)O.OCCN(CCO)CCO.OCCN(CCO)CCO.[Ti] | – | inactive |
| N#Cc1cccnc1 | – | inactive |
| CCCCCCCCCCCCCl | – | inactive |
| CN(C)C(=S)S | – | inactive |
| Brc1ccc(Br)cc1 | – | inactive |
| CC1(C)[C@H](/C=C2\CCSC2=O)[C@@H]1C(=O)OCc1coc(Cc2ccccc2)c1 | – | inactive |
| Brc1ccc(Oc2c(Br)cc(Br)cc2Br)c(Br)c1 | – | inactive |
| CC(C=O)Cc1ccc2c(c1)OCO2 (configuration not stated) | – | inactive |
| O=C(N[C@H]1CN2CCC1CC2)c1ccc2c(c1)OCCO2 | – | inactive |
| C#C[C@]1(O)CC[C@H]2[C@@H]3CCC4=CC(=O)CC[C@]4(C)[C@H]3CC[C@@]21C | – | inactive |
| O=C(O)C1(c2ccc3c(c2)OC[C@H](Cc2ccc(-c4ccccc4)cc2)[C@H]3O)CCCC1 | – | inactive |
| O=c1oc2ccccc2c(O)c1C(CC(O)c1ccc(-c2ccc(Br)cc2)cc1)c1ccccc1 (configuration not stated) | – | inactive |
| O=C(O)COc1cc(Cl)c(Cl)cc1Cl | – | inactive |
| COc1nn(C(=O)NS(=O)(=O)c2ccccc2OC(F)(F)F)c(=O)n1C | – | inactive |
| Fc1cccc(Cl)c1CCl | – | inactive |
| O=C(NC(=O)c1c(F)cccc1F)Nc1cc(Cl)c(F)c(Cl)c1F | – | inactive |
| OCCN(CCO)CCO | – | inactive |
| COc1ccc(N)cc1 | – | inactive |
| Oc1c(Cl)cc(Cl)cc1Cl | – | inactive |

| SMILES | AC50 | outcome |
| --- | --- | --- |
| O=c1nc(O)n(Cl)c(=O)n1Cl | – | inactive |
| Cc1cc(C)cc(C)c1 | – | inactive |
| COCC(=O)N(c1c(C)cccc1C)[C@H](C)C(=O)OC | – | inactive |
| CCCCCCCCCCCCCCC(Br)C(=O)O (configuration not stated) | 179 µM (active) | – |
| CN(CCCC(O)c1cccnc1)N=O (configuration not stated) | – | inactive |
| O=C(O)CC(O)(CC(=O)O)C(=O)O | – | inactive |
| BrCc1ccc(Br)cc1 | – | inactive |
| Clc1cccc(Cl)c1 | – | inactive |
| O=C(NC(=O)c1c(F)cccc1F)Nc1ccc(Cl)cc1 | – | inactive |
| C[As+](C)(C)CC(=O)[O-] | – | inactive |
| O=S(=O)(F)C(F)(F)C(F)(F)C(F)(F)C(F)(F)F | – | inactive |
| Cl[C@H]1OCCO[C@@H]1Cl | – | inactive |
| CC(C)(C)c1ccccc1O | 163 µM (active) | – |
| CCCCCCCCCCCCc1cccc(S(=O)(=O)O)c1 | – | inactive |
| O=C1C=CC(=O)c2ccccc21 | – | inactive |
| COc1ccccc1N | – | inactive |
| O=C(CCl)NCO | – | inactive |
| O=C(Nc1ccc(Br)cc1)c1cc(Br)cc(Br)c1O | – | inactive |
| Clc1cccc(Cl)c1Cl | – | inactive |
